Key:
Assay in all cases: DAPPL (digital affinity profiling via proximity ligation, sequencing); 10 mM Tris-HCl pH 7.5, 50 mM NaCl, 1 mM DTT, 4% glycerol, room temperature, 30 min; GST-TFs on glutathione beads, 16-mer random dsDNA library, 0.1% formaldehyde crosslink after washing; high values mean tight binding
Conditions in all cases: protein: recombinant; tags: N-terminal GST; dsDNA, one strand shown
ERF = biological target: T1, ERF (Homo sapiens, UniProt P50548 1-548)
T1 sequence: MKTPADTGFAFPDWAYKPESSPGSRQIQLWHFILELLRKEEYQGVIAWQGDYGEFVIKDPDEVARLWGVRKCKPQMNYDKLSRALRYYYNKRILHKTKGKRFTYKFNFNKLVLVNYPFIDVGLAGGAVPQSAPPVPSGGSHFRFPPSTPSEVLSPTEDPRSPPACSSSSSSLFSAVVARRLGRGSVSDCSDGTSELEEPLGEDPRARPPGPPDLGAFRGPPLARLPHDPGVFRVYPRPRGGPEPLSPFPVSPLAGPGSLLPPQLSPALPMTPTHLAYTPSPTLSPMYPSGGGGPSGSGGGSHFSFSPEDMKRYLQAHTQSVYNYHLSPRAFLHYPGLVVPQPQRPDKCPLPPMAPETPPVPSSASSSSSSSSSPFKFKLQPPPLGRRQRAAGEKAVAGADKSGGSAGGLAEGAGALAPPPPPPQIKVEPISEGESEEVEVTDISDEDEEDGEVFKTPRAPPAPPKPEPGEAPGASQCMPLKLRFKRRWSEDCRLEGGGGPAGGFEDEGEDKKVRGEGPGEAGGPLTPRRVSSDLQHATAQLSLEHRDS
Outline: (§1)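 Sequencing on an Illumina NextSeq500 followed washing, crosslinking with 0.1% formaldehyde, proximity ligation (BsaI/T4 ligase, 1 h, 37 °C) and PCR amplification of pools that had been incubated for 30 min at room temperature with 200 nmole of a random double-stranded 16-mer DNA library in Tris/NaCl/DTT/glycerol buffer. Each pool held DNA-barcoded human transcription factors, expressed in yeast as GST fusions and captured on glutathione beads, plus a tag-only sample. Binding signal is a hexamer's read frequency for a factor divided by its frequency in the tag-only sample.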

ETV3L = biological target: T2, ETV3L (Homo sapiens, UniProt Q6ZN32 1-361)
T2 sequence: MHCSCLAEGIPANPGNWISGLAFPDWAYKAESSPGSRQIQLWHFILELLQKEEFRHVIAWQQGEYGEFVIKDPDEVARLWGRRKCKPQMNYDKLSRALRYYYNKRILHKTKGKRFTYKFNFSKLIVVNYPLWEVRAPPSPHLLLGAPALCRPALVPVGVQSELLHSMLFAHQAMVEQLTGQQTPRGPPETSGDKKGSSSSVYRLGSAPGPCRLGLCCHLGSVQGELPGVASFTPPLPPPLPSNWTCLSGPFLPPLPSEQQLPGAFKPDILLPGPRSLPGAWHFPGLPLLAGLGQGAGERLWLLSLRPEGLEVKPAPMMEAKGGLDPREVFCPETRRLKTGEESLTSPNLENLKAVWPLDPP
Outline: as §1

ETS2 = biological target: T3, ETS2 (Homo sapiens, UniProt P15036 1-469)
T3 sequence: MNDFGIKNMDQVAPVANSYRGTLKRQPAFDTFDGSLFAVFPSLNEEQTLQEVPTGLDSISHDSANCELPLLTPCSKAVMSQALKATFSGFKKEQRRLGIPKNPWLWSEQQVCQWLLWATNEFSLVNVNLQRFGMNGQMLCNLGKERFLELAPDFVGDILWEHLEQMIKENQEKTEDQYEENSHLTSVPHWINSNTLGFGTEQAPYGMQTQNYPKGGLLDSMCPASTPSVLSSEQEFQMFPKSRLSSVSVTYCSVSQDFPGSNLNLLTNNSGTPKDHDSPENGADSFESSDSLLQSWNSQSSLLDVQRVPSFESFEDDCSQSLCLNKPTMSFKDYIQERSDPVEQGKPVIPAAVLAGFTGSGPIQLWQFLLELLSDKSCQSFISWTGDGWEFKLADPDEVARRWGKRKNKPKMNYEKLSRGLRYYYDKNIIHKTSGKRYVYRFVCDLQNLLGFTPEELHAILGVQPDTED
Outline: as §1

SPDEF = biological target: T4, SPDEF (Homo sapiens, UniProt O95238 1-335)
T4 sequence: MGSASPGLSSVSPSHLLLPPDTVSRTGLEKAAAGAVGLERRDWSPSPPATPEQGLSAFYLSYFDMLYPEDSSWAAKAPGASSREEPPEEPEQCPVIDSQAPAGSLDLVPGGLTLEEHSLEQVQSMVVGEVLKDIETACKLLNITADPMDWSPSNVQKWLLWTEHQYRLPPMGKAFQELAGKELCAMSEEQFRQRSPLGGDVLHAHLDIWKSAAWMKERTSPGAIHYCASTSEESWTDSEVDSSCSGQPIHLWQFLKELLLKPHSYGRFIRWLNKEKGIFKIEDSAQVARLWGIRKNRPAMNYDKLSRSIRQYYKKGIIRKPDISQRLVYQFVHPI
Outline: as §1

ETV7 = biological target: T5, ETV7 (Homo sapiens, UniProt Q9Y603 1-341)
T5 sequence: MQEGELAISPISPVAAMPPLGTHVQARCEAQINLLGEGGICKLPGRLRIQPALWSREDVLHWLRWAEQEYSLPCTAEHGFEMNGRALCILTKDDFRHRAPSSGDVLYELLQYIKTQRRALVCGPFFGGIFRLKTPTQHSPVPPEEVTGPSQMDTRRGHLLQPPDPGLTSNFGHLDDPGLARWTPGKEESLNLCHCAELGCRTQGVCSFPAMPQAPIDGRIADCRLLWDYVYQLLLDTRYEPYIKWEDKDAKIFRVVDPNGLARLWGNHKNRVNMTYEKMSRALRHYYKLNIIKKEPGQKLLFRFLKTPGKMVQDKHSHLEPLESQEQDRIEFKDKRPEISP
Outline: as §1

ELF5 = biological target: T6, ELF5 (Homo sapiens, UniProt Q9UKW6-2 1-255)
T6 sequence: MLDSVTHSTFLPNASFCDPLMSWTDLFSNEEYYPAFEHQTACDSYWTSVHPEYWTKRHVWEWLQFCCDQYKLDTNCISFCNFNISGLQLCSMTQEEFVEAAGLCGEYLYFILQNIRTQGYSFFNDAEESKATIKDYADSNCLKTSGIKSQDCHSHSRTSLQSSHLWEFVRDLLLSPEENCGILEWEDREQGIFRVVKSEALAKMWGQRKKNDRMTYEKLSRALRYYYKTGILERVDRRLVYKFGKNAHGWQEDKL
Outline: as §1

ETV3 = biological target: T7, ETV3 (Homo sapiens, UniProt P41162-2 1-143)
T7 sequence: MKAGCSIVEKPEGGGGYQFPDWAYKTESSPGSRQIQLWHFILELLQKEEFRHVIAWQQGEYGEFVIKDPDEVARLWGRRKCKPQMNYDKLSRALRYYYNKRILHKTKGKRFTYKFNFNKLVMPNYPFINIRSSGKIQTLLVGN
Outline: as §1

ETV6 = ETV6 (Homo sapiens, UniProt P41212 1-452)
Sequence of ETV6 (P41212 whole entry): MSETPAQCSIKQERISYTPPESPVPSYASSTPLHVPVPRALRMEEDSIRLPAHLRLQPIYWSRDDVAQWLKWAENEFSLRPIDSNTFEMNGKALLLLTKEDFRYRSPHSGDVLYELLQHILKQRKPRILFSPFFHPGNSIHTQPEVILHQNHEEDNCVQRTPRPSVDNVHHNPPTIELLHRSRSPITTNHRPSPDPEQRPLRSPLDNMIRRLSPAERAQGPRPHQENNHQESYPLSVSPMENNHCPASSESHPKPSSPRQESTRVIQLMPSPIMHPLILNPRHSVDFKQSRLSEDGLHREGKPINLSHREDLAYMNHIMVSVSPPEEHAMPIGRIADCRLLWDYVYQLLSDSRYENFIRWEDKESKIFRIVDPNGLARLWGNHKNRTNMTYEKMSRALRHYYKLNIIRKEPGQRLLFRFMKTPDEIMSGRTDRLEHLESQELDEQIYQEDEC
Outline: as §1

Row | Sequence | binding signal (ERF) | binding signal (ETV3L) | binding signal (ETS2) | binding signal (SPDEF) | binding signal (ETV7) | binding signal (ELF5) | binding signal (ETV3) | binding signal (ETV6)
1 | GTCCCG | 1.22 fold enrichment (6-mer frequency, TF over GST control) | 1.3 fold enrichment (6-mer frequency, TF over GST control) | 1.22 fold enrichment (6-mer frequency, TF over GST control) | 1.34 fold enrichment (6-mer frequency, TF over GST control) | 1.19 fold enrichment (6-mer frequency, TF over GST control) | 1.23 fold enrichment (6-mer frequency, TF over GST control) | 1.32 fold enrichment (6-mer frequency, TF over GST control) | 1.13 fold enrichment (6-mer frequency, TF over GST control)
2 | AACCAT | 1.07 fold enrichment (6-mer frequency, TF over GST control) | 1.16 fold enrichment (6-mer frequency, TF over GST control) | 1.12 fold enrichment (6-mer frequency, TF over GST control) | 1.11 fold enrichment (6-mer frequency, TF over GST control) | 1.15 fold enrichment (6-mer frequency, TF over GST control) | 1.08 fold enrichment (6-mer frequency, TF over GST control) | 1.16 fold enrichment (6-mer frequency, TF over GST control) | 1.13 fold enrichment (6-mer frequency, TF over GST control)
3 | TACTGG | 1.16 fold enrichment (6-mer frequency, TF over GST control) | 1.11 fold enrichment (6-mer frequency, TF over GST control) | 1.08 fold enrichment (6-mer frequency, TF over GST control) | 1.05 fold enrichment (6-mer frequency, TF over GST control) | 1.12 fold enrichment (6-mer frequency, TF over GST control) | 1.04 fold enrichment (6-mer frequency, TF over GST control) | 1.11 fold enrichment (6-mer frequency, TF over GST control) | 1.15 fold enrichment (6-mer frequency, TF over GST control)
4 | GATGTC | 1.29 fold enrichment (6-mer frequency, TF over GST control) | 1.31 fold enrichment (6-mer frequency, TF over GST control) | 1.33 fold enrichment (6-mer frequency, TF over GST control) | 1.53 fold enrichment (6-mer frequency, TF over GST control) | 1.27 fold enrichment (6-mer frequency, TF over GST control) | 1.42 fold enrichment (6-mer frequency, TF over GST control) | 1.32 fold enrichment (6-mer frequency, TF over GST control) | 1.21 fold enrichment (6-mer frequency, TF over GST control)
5 | TATCAG | 1.13 fold enrichment (6-mer frequency, TF over GST control) | 1.11 fold enrichment (6-mer frequency, TF over GST control) | 1.15 fold enrichment (6-mer frequency, TF over GST control) | 1.26 fold enrichment (6-mer frequency, TF over GST control) | 1.07 fold enrichment (6-mer frequency, TF over GST control) | 1.06 fold enrichment (6-mer frequency, TF over GST control) | 1.12 fold enrichment (6-mer frequency, TF over GST control) | 1.12 fold enrichment (6-mer frequency, TF over GST control)
6 | GATGCC | 1.36 fold enrichment (6-mer frequency, TF over GST control) | 1.39 fold enrichment (6-mer frequency, TF over GST control) | 1.33 fold enrichment (6-mer frequency, TF over GST control) | 1.52 fold enrichment (6-mer frequency, TF over GST control) | 1.27 fold enrichment (6-mer frequency, TF over GST control) | 1.35 fold enrichment (6-mer frequency, TF over GST control) | 1.39 fold enrichment (6-mer frequency, TF over GST control) | 1.32 fold enrichment (6-mer frequency, TF over GST control)
7 | TGCTTA | 1.1 fold enrichment (6-mer frequency, TF over GST control) | 1.09 fold enrichment (6-mer frequency, TF over GST control) | 1.1 fold enrichment (6-mer frequency, TF over GST control) | 1.18 fold enrichment (6-mer frequency, TF over GST control) | 1.12 fold enrichment (6-mer frequency, TF over GST control) | 1.03 fold enrichment (6-mer frequency, TF over GST control) | 1.18 fold enrichment (6-mer frequency, TF over GST control) | 1.1 fold enrichment (6-mer frequency, TF over GST control)
8 | CCGGAA | 4.48 fold enrichment (6-mer frequency, TF over GST control) | 5.28 fold enrichment (6-mer frequency, TF over GST control) | 5.63 fold enrichment (6-mer frequency, TF over GST control) | 6.22 fold enrichment (6-mer frequency, TF over GST control) | 5.01 fold enrichment (6-mer frequency, TF over GST control) | 6.42 fold enrichment (6-mer frequency, TF over GST control) | 6.2 fold enrichment (6-mer frequency, TF over GST control) | 6.11 fold enrichment (6-mer frequency, TF over GST control)

From publication PMC7862700, “An all-to-all approach to the identification of sequence-specific readers for epigenetic DNA modifications on cytosine”
